The list is not random: actives were taken first. Their share in the collection is about 18%.
HepG2 viability – counter-screen for TGF-b inhibitors: cytotoxicity in HepG2 cells; HepG2 CAGA-GFP viability, ATP luminescence, 18 h; Potency, µM (top dose mostly 46.1 µM), for the others: top-dose activity change, negative = cytotoxicity, hits mostly cytotoxic; 410,000 compounds, 0.76% hits; note: potency is the fitted concentration of half-maximal effect
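HepG2 CAGA-GFP cells (1000/well, DMEM with 1% FBS) received compound, then TGF-beta at 500 pg/mL final, and were incubated 18 hours at 37 degrees C. Viability was read by CellTiter-Glo luminescence. Media-only wells were set as complete cell-killing and DMSO as no toxicity.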
TDP1 cell noCPT – qHTS for Inhibitors of human tyrosyl-DNA phosphodiesterase 1 (TDP1): qHTS in cells in absence of CPT. 420,000 compounds, 15% hits. AID 686978, 2013. Potency, µM (top dose mostly 46.2 µM), for inactives: at the highest dose activity change, negative = growth inhibition, usual class: inhibitors. DT40 Tdp1-/- hTDP1 cells, no CPT, ATP luminescence, 48 h; note: potency is the fitted concentration of half-maximal effect; % is set by controls: 0 for no effect and ±100 for the full control effect; nearly all actives have a fitted effect of over 55% in size
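Luminescent ATP content (CellTiter-Glo) served as the growth readout. Knockout chicken DT40 cells expressing human TDP1 were exposed to compounds without camptothecin for a minimum 48 hr at 37 °C.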
IL1B secr inh – blocks inflammasome-driven IL-1 beta release; THP-1 LPS/ATP IL-1B secretion, AlphaLISA, 16 h; stronger effect = lower value; activity change, % at 57.5 µM; 360,000 compounds, 4.7% hits; AID 743279; in the data active = activity change below about -50%; inconclusive = mostly about -30% to -49%; note: % is set by controls: 0 for no effect and ±100 for the full control effect
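THP-1 cells pretreated 1 hr with compounds (up to 57.5 uM final), then stimulated with LPS (250 ng/mL final) plus ATP (1.25 mM final); secreted IL-1B measured by AlphaLISA after 16 hr, decreased signal indicating inhibition.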
TDP1 cell CPT – DT40-hTDP1 cell growth loss with CPT | chicken DT40 Tdp1-/-;hTDP1 cells + 20 nM CPT, ATP luminescence, 48 h | Potency, µM (highest dose often 46.2 µM), for inactives: top-dose activity change, negative = growth inhibition, hits mostly inhibitors | 420,000 compounds, 12% hits | AID 686979; note: potency is the fitted concentration of half-maximal effect; % is set by controls: 0 for no effect and ±100 for the full control effect; nearly all actives have a fitted effect of over 55% in size
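Chicken DT40 Tdp1-/- cells stably complemented with human TDP1 were seeded at 400 cells/well in medium containing 20 nM camptothecin, exposed to pin-transferred compounds, and grown at 37 °C for at least 48 hr. Viability was read as ATP luminescence.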
TGFb inhibitor – TGF-b pathway inhibition; 410,000 compounds, 1.2% hits; HepG2 CAGA-GFP TGF-b/SMAD3 reporter, GFP fluorescence, 18 h; TGF-beta stimulated, 500 pg/mL final; Potency, µM (highest dose often 46.1 µM), for the others: at the top dose activity, negative = inhibition, actives largely listed as inhibitors; note: potency is the fitted concentration of half-maximal effect; % is set by controls: 0 for no effect and ±100 for the full control effect; nearly all actives have a fitted effect of over 65% in size
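Per well, imaged GFP fluorescence of HEPG2 CAGA-GFP cells gives the signal; cells get compound, then TGF-beta (500 pg/mL final), 18 h at 37 degrees C; %Activity versus -TGF-beta and +DMSO controls.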
TDP1 inh – inhibitors of human tyrosyl-DNA phosphodiesterase TDP1; 350,000 compounds, 0.28% hits; recombinant TDP1, AlphaScreen DNA substrate cleavage; Potency, µM (titrated, usually from 130 µM), without a hit: at the highest dose activity change, negative = inhibition, most hits filed as inhibitors; Q9NUW8; note: potency is the fitted concentration of half-maximal effect; % is set by controls: 0 for no effect and ±100 for the full control effect; nearly all actives have a fitted effect of over 40% in size
Target sequence (Q9NUW8 whole entry, looked up): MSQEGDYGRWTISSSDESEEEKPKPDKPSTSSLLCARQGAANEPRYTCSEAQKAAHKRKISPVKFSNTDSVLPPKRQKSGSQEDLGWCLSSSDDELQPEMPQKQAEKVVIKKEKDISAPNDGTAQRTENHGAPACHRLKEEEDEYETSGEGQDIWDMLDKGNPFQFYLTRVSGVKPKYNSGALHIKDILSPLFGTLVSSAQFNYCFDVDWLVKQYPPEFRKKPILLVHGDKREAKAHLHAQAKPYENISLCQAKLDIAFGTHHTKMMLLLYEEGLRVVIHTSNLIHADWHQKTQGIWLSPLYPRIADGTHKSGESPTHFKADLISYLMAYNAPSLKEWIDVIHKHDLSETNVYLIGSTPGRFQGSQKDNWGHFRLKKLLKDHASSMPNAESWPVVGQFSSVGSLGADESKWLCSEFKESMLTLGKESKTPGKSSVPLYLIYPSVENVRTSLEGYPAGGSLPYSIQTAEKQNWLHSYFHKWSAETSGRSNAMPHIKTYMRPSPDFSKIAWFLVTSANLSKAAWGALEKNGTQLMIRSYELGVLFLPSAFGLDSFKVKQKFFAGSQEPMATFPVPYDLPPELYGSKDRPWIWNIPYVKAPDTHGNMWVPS
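Tdp1 1 nM final; 15 min RT w/ cpd; substrate 15 nM, 5 min; beads 10 ug/ml, 10 min; AlphaScreen read. Neg ctrl: no enzyme.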
Numbers without * were called inactive; ! = a repeat was not active; [ ] = remark or other dose. Unless noted, calls come from the whole dose curve; as a rule, active = well fitted curve in the direction sought with a large enough effect; inconclusive = small, poorly fitted or top-dose-only effect, or another doubt; inactive = no such curve, though single readings can be large; an effect the other way counts as inactive or inconclusive.

`C[C@H](CO)N1C[C@H](C)[C@@H](CN(C)Cc2ccc(-c3ccccc3)cc2)Oc2c(NS(=O)(=O)c3ccccc3)cccc2C1=O` gave HepG2 viability -23%, TDP1 cell noCPT 18µM*, IL1B secr inh inconclusive, TDP1 cell CPT 21µM*, TGFb inhibitor inconclusive and TDP1 inh 3%.
`Cc1ccc(Cl)cc1N1CCN(C(=O)C2CCC(=O)N(C3CCCCCC3)C2)CC1` (configuration not stated) gave HepG2 viability -13%, TDP1 cell noCPT 2.9µM*, IL1B secr inh 30, TDP1 cell CPT 6.5µM*, TGFb inhibitor -22% and TDP1 inh 3%.
For O=C(CSc1n[nH]c(-c2ccccc2F)n1)Nc1cc(F)ccc1F the results were HepG2 viability -2%, TDP1 cell noCPT inconclusive, IL1B secr inh 17, TDP1 cell CPT inconclusive, TGFb inhibitor -18% and TDP1 inh 0%.
COc1ccc(C(=O)COC(=O)CCS(=O)(=O)c2ccc(C)cc2)c(OC)c1 was read as HepG2 viability -2%, TDP1 cell noCPT 5%, IL1B secr inh 14, TDP1 cell CPT 1%, TGFb inhibitor 0% and TDP1 inh 5%.
`COC(=O)[C@@]12C[C@@H](CC(=O)N3CCCC3)C(=O)N(Cc3cccc4ccccc34)C1=CCC(C)(C)C2` gave TDP1 cell noCPT inconclusive, IL1B secr inh -22 and TDP1 cell CPT inconclusive.
COc1ccc(S(=O)(=O)N2CCC(C(=O)NCCc3c[nH]c4ccccc34)CC2)cc1 was read as HepG2 viability -5%, TDP1 cell noCPT 0%, IL1B secr inh 5, TDP1 cell CPT inconclusive and TGFb inhibitor 13%.
Screening COc1ccc(CN(C)C(=O)c2cc(-c3ccccc3)nc3ccc(C)cc23)c(OC)c1 returned HepG2 viability 2%, TDP1 cell noCPT 5.8µM*, IL1B secr inh inconclusive, TDP1 cell CPT 5.8µM* and TGFb inhibitor 1%.
`CC(=O)Nc1cccc(-c2ccnc3c2CC(C)(C(=O)Nc2ccc(C(C)C)cc2)O3)c1` (configuration not stated) gave HepG2 viability -27%, TDP1 cell noCPT inconclusive, IL1B secr inh -60*, TDP1 cell CPT inconclusive and TGFb inhibitor 41%.
`CCOC(=O)[C@]12CCCC=C1N(CCc1ccc(OC)c(OC)c1)C(=O)[C@H](CC(=O)NCc1ccccc1)C2` gave TDP1 cell noCPT 13µM*, IL1B secr inh inconclusive and TDP1 cell CPT 16µM*.
Screening Cc1ccccc1Cn1cnc2ccccc2c1=O returned HepG2 viability -20%, TDP1 cell noCPT -13%, IL1B secr inh 11, TDP1 cell CPT 21%, TGFb inhibitor -21% and TDP1 inh 5%.
`Cc1cc(/C=C(\C#N)C(=O)N2CCOCC2)c(C)n1C1CCCC1` gave HepG2 viability -20%, TDP1 cell noCPT 12µM*, IL1B secr inh 0, TDP1 cell CPT inconclusive, TGFb inhibitor inconclusive and TDP1 inh 10%.
`OC(c1ccccc1)c1nc(/C=C/c2ccccc2)cs1` (configuration not stated) gave HepG2 viability -52%, TDP1 cell noCPT -26%, IL1B secr inh 19, TDP1 cell CPT -27% and TGFb inhibitor inconclusive.
Screening COc1ccccc1N1CCN(CC(=O)c2ccc(F)cc2)CC1 returned HepG2 viability 2%, TDP1 cell noCPT -22%, IL1B secr inh 25, TDP1 cell CPT -21%, TGFb inhibitor -11% and TDP1 inh -6%.
`C[C@H](O)c1[nH]c2cc(F)ccc2c1[C@H](C)O` gave HepG2 viability -8%, TDP1 cell noCPT -26%, IL1B secr inh 9, TDP1 cell CPT -25% and TGFb inhibitor -21%.
For Cc1ccccc1C1(CC(=O)N2CCCC(C)C2)CC(=O)N(Cc2cccnc2)C1=O (configuration not stated) the results were TDP1 cell noCPT -28% and TDP1 cell CPT 19%[9.04 µM].
`CC(C)(C)c1ccc(Cn2nnc3c(=O)[nH]c(C4CCCN(C(=O)Cc5cccs5)C4)nc32)cc1` (configuration not stated) gave HepG2 viability -78%, TDP1 cell noCPT inconclusive, IL1B secr inh -19, TDP1 cell CPT 23µM*, TGFb inhibitor inconclusive and TDP1 inh 4%.
Screening COc1ccc(NC(=O)c2ccc3c(=O)n(CC4CCCO4)c(=S)[nH]c3c2)c(OC)c1 (configuration not stated) returned HepG2 viability 0%, TDP1 cell noCPT 13µM*, IL1B secr inh 15, TDP1 cell CPT inconclusive, TGFb inhibitor -2% and TDP1 inh 4%.
O=C(Nc1ccc([N+](=O)[O-])cc1)c1ccccc1 was read as HepG2 viability -3%, TDP1 cell noCPT -15%, IL1B secr inh -1, TDP1 cell CPT -2% and TGFb inhibitor -3%.
`Cc1ccc2[nH]c(=O)c(CN(CCCN3CCOCC3)C(=O)Nc3ccc(Cl)cc3)cc2c1` gave HepG2 viability -5%, TDP1 cell noCPT 16µM*, IL1B secr inh -2, TDP1 cell CPT 15µM*, TGFb inhibitor 4% and TDP1 inh -8%.
O=[N+]([O-])c1ccc(N2CCCC2)nc1N1CCCC1 was read as HepG2 viability 1%, TDP1 cell noCPT inconclusive, TDP1 cell CPT -6%, TGFb inhibitor 5% and TDP1 inh 3%.
For COc1ccc(-c2noc(CCCCC(=O)N3CCN(c4cc(C)ccc4C)CC3)n2)cc1 the results were HepG2 viability -2%, TDP1 cell noCPT 2.9µM*, IL1B secr inh 14, TDP1 cell CPT 4.1µM*, TGFb inhibitor inconclusive and TDP1 inh 0%[56.1 µM].
Screening CCOc1ccc(C(=O)C(C)OC(=O)C2CCN(c3ccc(C(F)(F)F)cn3)CC2)cc1 (configuration not stated) returned HepG2 viability -4%, TDP1 cell noCPT 23µM*, IL1B secr inh 25, TDP1 cell CPT 16µM*, TGFb inhibitor 0% and TDP1 inh -12%[0.505 µM].
For COc1ccccc1C(=O)Nc1cccc(C(=O)OCc2cc(=O)n3nc(C4CC4)sc3n2)c1 the results were HepG2 viability -3%, TDP1 cell noCPT inconclusive, TDP1 cell CPT 0%, TGFb inhibitor 2% and TDP1 inh 4%.
